Screen size: about 53,000 compounds; about 900 (1.7%) showed an effect of 50% or more. The full list was thinned out, with strong results kept by preference.
System: Mycobacterium tuberculosis
Assay: Cornell - Phenotypic assay to identify agents that inhibit growth of Mycobacterium tuberculosis
Format: functional
Parameters: scale not given: direction of the effect not stated beside the values
Conditions: 10 mM as filed; unlikely as a test dose

SMILES	Percent Effect
O=C(NCCc1c[nH]c2ccc(F)cc12)C1(n2cnnn2)CCCCC1	65.5%
Cc1[nH]/c(=N/C(=O)Cn2nc(N3CCOCC3)ccc2=O)sc1C	-3.782%
CC1CCN(c2ccc(C(=O)N3CCCC3c3nncn3C)cn2)CC1 (centres undefined)	-18.06%
CC(c1cccnc1)N(C)C(=O)NCCOc1ccc(C#N)cc1 (centres undefined)	12.58%
O=C(Nc1ccnc2ccnn12)c1ccc(NC2CC2)nc1	-11.01%
CC(=O)N1CCC(CSCc2ccco2)CC1	7.881%
Cc1cc(N(C)C)nc(C2(C)CCCN2C(=O)c2cncnc2C)n1 (centres undefined)	-9.352%
CCOCC(O)CN1CCN(C(=O)c2ccncc2)CC1 (centres undefined)	18.36%
COc1ccc(N(c2ccc(OC)cc2)c2ccc(C(=O)O)s2)cc1	27.51%
Oc1ccc(N2CCN(Cc3ccc(F)cc3Br)CC2)cc1	105.2%
CCCNC(=O)c1cncc(CC2CCCN(C)C2)c1 (centres undefined)	-32.48%
Cn1c(CN2CCN(CC3CCCO3)CC2)nc2ccccc21 (centres undefined)	22.41%
Cc1cccc(CNC(=O)NCC2CCN(Cc3ncc[nH]3)C2)c1 (centres undefined)	26.47%
CN(C)CCNC(=O)c1ccn(-c2ccc3ccccn23)n1.O=C(O)C(F)(F)F	12.93%
COCc1nc(C(=O)OCC2CCN(c3ccccc3)C2)cs1 (centres undefined)	17.1%
CN1CCN(C(=O)CCn2nnc3ccccc32)CC(C(N)=O)C1 (centres undefined)	53.1%
CN1CCN(c2nsc(-c3cccnc3)c2C#N)CC1	-23.91%
CCCc1ccc(CN2CCC3(CCC(=O)N(CCO)C3)CC2)o1	9.804%
Cn1cc(CN2CCc3nc4ccccc4c(=O)n3CC2)cn1	52.34%
O=C(CCc1cccc(F)c1F)N1CCCC(n2cncn2)C1 (centres undefined)	5.232%
Cc1csc(C(Cc2ccsc2)NC(=O)CN(C)Cc2ccccn2)n1.Cl (centres undefined)	68.23%
CC(Nc1nc(-c2ccccc2)nc2c1CCNCC2)c1nccs1 (centres undefined)	28.69%
CCCNC(=O)NC(=O)CNC(C)(C)c1ccc2c(c1)OCO2	0.4574%
COC(=O)COn1c(SC)nc2ccccc2c1=O	75.88%
COc1ccc(-c2nnc(SC(C)C(=O)NC3CCCC3)[nH]2)c(OC)c1 (centres undefined)	-11.32%
Fc1ccc(C2(CNC3=NCCN3)CCCC2)cc1.I	20.05%
Cn1ncc(NC(=O)c2noc3c2CCCC3)c1C(=O)N1CCCCC1	1.181%
CNc1ncc(C(=O)N2CCOC(C(=O)N3CCCCCC3)C2)cn1 (centres undefined)	-4.246%
CS(=O)(=O)N1CCO[C@@H]2CN(C(=O)C3CC(F)(F)C3)C[C@@H]2C1	-22.45%
